Each structure is given as a SMILES string. Records with an inconclusive call do not appear. Calls of active or inactive are those of the source. How the source made its calls: active means hit-call score of the fitted dose curve at least 0.9, where 1 is the maximum; inconclusive means response in the unintended direction; inactive means score below 0.9.

Sequence of Oxysterols receptor LXR-alpha (Homo sapiens) (Q13133 whole entry, looked up): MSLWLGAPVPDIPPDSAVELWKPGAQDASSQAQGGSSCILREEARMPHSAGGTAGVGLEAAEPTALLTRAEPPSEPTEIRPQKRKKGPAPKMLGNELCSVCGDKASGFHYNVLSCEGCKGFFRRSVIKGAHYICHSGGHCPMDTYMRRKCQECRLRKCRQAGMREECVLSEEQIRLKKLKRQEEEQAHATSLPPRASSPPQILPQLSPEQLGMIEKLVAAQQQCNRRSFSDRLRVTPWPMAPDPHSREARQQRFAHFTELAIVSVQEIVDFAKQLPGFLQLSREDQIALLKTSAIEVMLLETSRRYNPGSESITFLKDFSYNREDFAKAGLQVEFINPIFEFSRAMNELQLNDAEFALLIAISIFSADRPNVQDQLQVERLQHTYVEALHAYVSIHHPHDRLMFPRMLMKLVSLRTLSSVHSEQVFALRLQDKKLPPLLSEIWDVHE

This experiment deals with Oxysterols receptor LXR-alpha (Homo sapiens) (UniProt Q13133). In words: ATG_LXRa_TRANS: Attagene TRANS-FACTORIAL HepG2 Assay for human Liver X Receptor alpha (LXRa) (AID 2282980). The note with it: HepG2 Attagene TRANS reporter, LXRa transactivation. As to the method:
ATG_TRANS is a cell-based, multiplexed-readout assay that uses HepG2, a human liver cell line, with measurements taken at 24 hours after chemical dosing in a 24-well plate.ATG_LXRa_TRANS is one of 30 assay component(s) measured or calculated from the ATG_TRANS assay. It is designed to make measurements of mRNA induction, a form of inducible reporter, as detected with fluorescence intensity signals by Reverse transcription polymerase chain reaction (RT-PCR) and Capillary electrophoresis technology.Data from the assay component ATG_LXRa_TRANS was analyzed into 1 assay endpoint. This assay endpoint, ATG_LXRa_TRANS, was analyzed in the positive analysis fitting direction relative to DMSO as the negative control and baseline of activity. Using a type of inducible reporter, measures of mRNA for gain-of-signal activity can be used to understand the reporter gene at the transcription factor-level as they relate to the gene NR1H3. Furthermore, this assay endpoint can be referred to as a primary readout, because this assay has produced multiple assay endpoints where this one serves a reporter gene function. To generalize the intended target to other relatable targets, this assay endpoint is annotated to the nuclear receptor intended target family, where the subfamily is non-steroidal.
Human liver HepG2 cells are transiently transfected with multiple reporter transcription units (MRTUs) in 6-well plates using FuGene 6 reagent (Roche; 3 ml FuGene/1 mg DNA). The MRTU constructs are regulated by a cis-regulating element (promoter). […] A major difference between the CIS and TRANS system is that in CIS activities of endogenous TFs are measured, whereas the TRANS assay evaluates changes in activities of exogenous, chimeric NR-Gal4 proteins. […] At the end of 24 hour incubation, total RNA was isolated using TriZol reagent (Invitrogen). The isolated RNA is then reverse-transcribed using oligo(dT) primer and Mo-MLV reverse transcriptase (Invitrogen) with DNAse I (Ambion) treatment for 30 min. The one-tenth of the produced cDNA was amplified by PCR using Taq DNA polymerase (Invitrogen) and two reporter sequence-specific primers. The PCR products were fluorescently labeled by primer extension with 6-arboxyfluorescein (6-FAM) 5'-labeled reporter sequence-specific primer (2 min at 95 C, 20 s at 68 C and 10 min at 72 C) and these products were digested with 5U of HpaI (New England Biolabs) for 2h at 37 C. The fragments were purified using Qiaquick PCR columns (Qiagen), analyzed on an ABI 3130xL genetic analyzer (Applied Biosystems) with peak positions identified by using a set of X-rhodamine (ROX)-labeled MapMarker1000 molecular weight standards (BioVentures). The raw capillary electrophoresis data was processed using Attagraph software (Attagene).
Take `CCc1ccc(CCOc2ccc(CC3SC(=O)NC3=O)cc2)nc1` (centres undefined): the result was inactive.
Same read-out and setting: the value for `CC(=O)CC(C)(C)O` was “inactive”.
On to `N#C[C@@H]1CC(F)(F)CN1C(=O)CNC1CC2CCC(C1)N2c1ncccn1` (some centres undefined), for which the call was inactive.
Consider `CN(C)C=O`, for which the outcome was inactive.
On the same count and under the same terms, the value for `FC(F)(I)C(F)(F)C(F)(F)C(F)(F)C(F)(F)C(F)(F)I` was “inactive”; that for `O=C(/C=C/c1ccc(O)cc1)CC(=O)/C=C/c1ccc(O)cc1` was “inactive”.
Same read-out and setting: the value for `CCCCCCC(=O)O` was “inactive”; that for `C[C@@H]1C[C@H]2[C@@H]3CCC4=CC(=O)C=C[C@]4(C)[C@@]3(F)[C@@H](O)C[C@]2(C)[C@@]1(O)C(=O)COP(=O)(O)O` was “inactive”; that for `CC(O)C(=O)O` (centres undefined) was “inactive”.
Take `O=C(OCCOCCOC(=O)c1ccccc1)c1ccccc1`: the outcome was inactive.
`O=C1OC2(c3ccccc31)c1cc(Br)c(O)c(Br)c1Oc1c2cc(Br)c(O)c1Br`: the molecule was called inactive.
The same measure, in the same setting: the value for `CCC(C)(C)C1CCC(O)CC1` (centres undefined) was “inactive”; that for `O=[N+]([O-])c1ccc(O)cc1` was “inactive”.
Turning to `OC1CCCCC1`, the call was inactive.
For `COCC(C)O` (centres undefined), the result was inactive.
For `OC1CCC(C2CCCCC2)CC1` (centres undefined), the call was inactive.
Still for that read-out and setting: for `O=C(O)c1ccccc1C(c1ccc(O)cc1)c1ccc(O)cc1` the value was “inactive”; for `CC(C)(C)c1cc(C(C)(C)C)c(O)c(C(C)(C)C)c1`, “inactive”.
In the case of `CC(C)(C)c1cccc(C(C)(C)C)c1O`, the AC50 is 49.7 µM (active).
On to `Cc1ccc(S(=O)(=O)O)c(C)c1`, for which the call was inactive.
`CCN(CC)CCNc1ccc(CNC=O)c2sc3ccc(OC)cc3c(=O)c12`: the AC50 was 1.26 µM (active).
For the molecule `O=C(O)Cc1cc(I)c(Oc2cc(I)c(O)c(I)c2)c(I)c1`, the outcome was inactive.
Consider `CCCCC(CC)COC(=O)CCCCC(=O)OCC(CC)CCCC` (centres undefined), for which the result was inactive.
On the same count and under the same terms, for `NC(=O)N1C(=O)C(C(=O)c2cc(Cl)cs2)c2cc(F)c(Cl)cc21` (centres undefined) the value was “inactive”.
For `CC(=O)NC1(c2cccc(F)c2)CCN(CC[C@@]2(c3ccc(Cl)c(Cl)c3)CN(c3ccccc3)C(=O)CO2)CC1`, the result was inactive.
Same read-out and setting: for `CCCCC[C@H](O)CC(=O)CCc1ccc(O)c(OC)c1` the value was “inactive”.
For `O=c1c(-c2ccc(O)cc2)coc2cc(O)ccc12`, the outcome was inactive.
Turning to `CCOC(=O)CC(O)(CC(=O)OCC)C(=O)OCC`, the molecule was classed as inactive.
The same measure, in the same setting: for `Oc1cc2ccccc2c2ccccc12` the value was “inactive”; for `CCCOC(=O)c1ccc(O)cc1`, “inactive”; for `CC1=C(/C=C/C(C)=C/C=C/C(C)=C/C(=O)O)C(C)(C)CCC1`, “inactive”.
The same measure, in the same setting: the value for `CC(C)CCCCCCOC(=O)CCCCC(=O)OCCCCCCC(C)C` was “inactive”.
As for `OCCC(F)(F)C(F)(F)C(F)(F)C(F)(F)C(F)(F)C(F)(F)C(F)(F)C(F)(F)F`, the result was inactive.
Still for that read-out and setting: for `ClC1=C(Cl)C(Cl)(Cl)C(Cl)=C1Cl` the value was “inactive”.
Take `CCCOc1sc(C(=O)N2CCC(c3cc(CN)ccc3F)CC2)c(C)c1Br`: the AC50 is 1.34 µM (active).
On the same count and under the same terms, the value for `CC(C)(C)c1ccc(O)c(C(C)(C)C)c1` was 5.26 µM (active).
As to `CCCCCCCCCCCCc1ccccc1S(=O)(=O)O`, the molecule was called inactive.
Regarding `OCCC(F)(F)C(F)(F)C(F)(F)C(F)(F)C(F)(F)C(F)(F)F`, the call was inactive.
For `CCC(=C(c1ccc(O)cc1)c1ccc(OCCN(C)C)cc1)c1ccccc1`, the result was inactive.

As a reminder, the AC50 is the concentration giving half of the maximal activity seen.

Values taken from PubChem BioAssay (EPA / NIEHS).
